# From PubChem BioAssay
# An excerpt weighted towards active compounds, which were near 3.4% of everything screened.
# TEAD-YAP block = TEAD-YAP interaction inhibition, primary screen, TEAD-YAP interaction inhibitor project, luminescence, HEK-TIYL cells; AID 1259422, 2018; TEAD-Gal4/YAP UAS-luciferase luminescence; inhibition, % at 9.12 µM; 640,000 tested, 1.4% active; in the data active = inhibition above about 32%;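 also: 0% = median of test compound wells and 100% = reference inhibitor wells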
# GPR151 activ = activators of human GPR151, primary screen, cell-based, PathHunter beta-arrestin, luminescence; activation, % at 11.2 µM; 650,000 tested, 1% active; PathHunter beta-arrestin GPR151 cells; in the data active = activation above about 4.9%;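 also: 0% = median of compound wells and 100% = cells with positive control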
# FBW7 activator = FBW7 E3 ligase activators, primary screen, biochemical, AlphaScreen, human. normalized activity (activation), % at 26.1 µM. 650,000 tested, 0.13% active. AlphaScreen FBW7–phospho-cyclin E peptide binding, activator screen. F-box/WD repeat-containing protein 7 (Homo sapiens), Q969H0. AID 1259310, 2017; in the data active = normalized activity above about 1.9%;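 also: purified mutant Fbw7 with reduced substrate affinity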
# Target sequence (Q969H0 whole entry, looked up): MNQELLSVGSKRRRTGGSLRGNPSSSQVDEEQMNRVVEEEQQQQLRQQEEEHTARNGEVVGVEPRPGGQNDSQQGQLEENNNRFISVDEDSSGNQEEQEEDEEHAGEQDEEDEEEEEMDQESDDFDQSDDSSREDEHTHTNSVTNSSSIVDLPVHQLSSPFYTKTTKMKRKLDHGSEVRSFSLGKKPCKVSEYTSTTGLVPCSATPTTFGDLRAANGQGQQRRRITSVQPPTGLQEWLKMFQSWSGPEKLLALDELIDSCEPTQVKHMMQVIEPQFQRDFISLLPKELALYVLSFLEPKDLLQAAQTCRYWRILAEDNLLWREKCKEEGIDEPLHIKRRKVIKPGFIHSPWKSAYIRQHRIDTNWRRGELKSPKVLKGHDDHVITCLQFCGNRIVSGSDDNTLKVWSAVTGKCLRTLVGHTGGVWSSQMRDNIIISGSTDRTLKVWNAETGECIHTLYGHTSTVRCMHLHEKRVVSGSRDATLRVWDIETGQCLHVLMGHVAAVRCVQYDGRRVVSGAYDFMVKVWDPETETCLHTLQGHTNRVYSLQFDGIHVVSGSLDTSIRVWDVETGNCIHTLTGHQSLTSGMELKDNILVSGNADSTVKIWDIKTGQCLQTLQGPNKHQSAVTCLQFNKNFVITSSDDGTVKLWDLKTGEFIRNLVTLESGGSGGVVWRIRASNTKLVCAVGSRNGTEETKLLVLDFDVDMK
# MITF primary = MITF inhibitors, primary screen, biochemical, AlphaScreen, human. Microphthalmia-associated transcription factor (Homo sapiens), O75030. AlphaScreen MITF homodimerization, bead proximity signal. inhibition, % at 2.6 µM. 650,000 tested, 0.91% active; in the data active = inhibition above about 50%;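 also: 0% = vehicle wells with protein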
# Numbers without * were called inactive.
SMILES,TEAD-YAP block,GPR151 activ,FBW7 activator,MITF primary
COc1cc(C2Nc3ccccc3NC3=C2C(=O)CC(c2ccccc2Cl)C3)ccc1O (stereo not given),50.6*,-1.3,0.0,5.4
O=C(N/N=C/c1cc([N+](=O)[O-])ccc1O)c1cccnc1,15.9,-2.6,-1.6,98.9*
O=C(CSc1nc2ccc(NC(=O)c3ccccc3Cl)cc2s1)Nc1cccc([N+](=O)[O-])c1,32.2*,-0.3,0.1,9.9
O=C1CCCN1CCCNc1nc(N2CCc3ccccc3C2)nc2c1ncn2CCN1CCCC1=O,11.0,-1.4,0.1,-2.7
c1csc(Cn2nnnc2CN2CCN(C3CCCC3)CC2)c1,5.5,-0.1,-0.1,11.7
C=CCOc1ccc(C(=O)Nc2ccc(S(=O)(=O)N3CC(C)OC(C)C3)cc2)cc1 (stereo not given),39.2*,-1.0,0.0,18.9
Cc1ccc(S(=O)(=O)N(CC(=O)NCC2CCCO2)c2ccccc2Cl)cc1 (stereo not given),4.9,1.4,-0.1,-18.8
COc1ccc(CN2CCN(C(=O)c3cccc(F)c3)CC2)cc1OC,-1.0,0.1,0.0,31.2
O=c1cc(-c2ccccc2)[nH]c2ccccc12,46.3*,0.6,-0.1,-4.1
CCOc1ccc(S(=O)(=O)N2CC(=O)Nc3ccccc32)cc1,42.0*,2.3,0.0,1.7
OCCNc1nc(Nc2ccc3ncccc3c2)nc2c1ncn2-c1ccsc1,34.6*,0.8,0.1,9.7
CCOc1ccc(N/C=C/C(=O)c2ccc(OC)cc2)c([N+](=O)[O-])c1,43.4*,0.2,0.0,-4.2
CCOc1ccc(NC(=O)c2cccc3ccccc23)c([N+](=O)[O-])c1,42.7*,-1.6,-0.3,25.2
O=C1NC(=S)NC(=O)C1=Cc1cn(-c2ccccc2)nc1-c1cccs1,-10.7,-0.8,-0.1,75.4*
O=C(c1cccc(F)c1)N1CCN(Cc2ccccc2[N+](=O)[O-])CC1,2.4,-0.7,-0.1,21.6
CCn1c(=N)c(C(=O)NC)cc2c(=O)n3cccc(C)c3nc21,32.2*,-0.7,0.0,20.1
O=C(Nc1nnc(-c2ccc(Cl)cc2)o1)c1cc2ccccc2oc1=O,-5.4,2.7,-0.1,-6.8
Nc1ncnc(N/N=C/c2ccc(C3=CCCC3)s2)c1[N+](=O)[O-],60.5*,-7.9,-1.0,22.0
COc1ccc(-c2ccc(Nc3c(F)cccc3F)nc2)cn1,-42.6,1.9,-0.2,3.3
NCc1nn(CCc2ccccn2)c(=O)c2ccccc12,59.0*,-0.3,0.8,26.0
COc1ccc(-c2nc(N)c3ncn(-c4ccsc4)c3n2)cc1,36.3*,0.0,0.1,5.7
Cc1cc(C)c2[nH]c(=O)c(CN(Cc3ccco3)Cc3nnnn3CC3CCCO3)cc2c1 (stereo not given),-1.0,0.1,0.0,2.3
Cc1ccc(/C=C/c2cc(=O)n3ccsc3n2)cc1,48.6*,-1.8,0.0,-8.0
COc1cc(/C=C2/N=C(c3ccc(-c4ccccc4)cc3)OC2=O)cc(OC)c1OC,-1.9,0.0,0.0,-3.8
Cc1ccc2nc(-c3ccc(OC(=O)c4cccc(I)c4)cc3)sc2c1,84.4*,-1.8,-0.2,-4.5
SMILES,TEAD-YAP block,GPR151 activ,FBW7 activator,MITF primary
CCOc1ccc(N(C(C)C(=O)Nc2cc(C)ccc2OC)S(C)(=O)=O)cc1 (stereo not given),46.6*,0.0,0.0,-11.9
O=C(NCC1CCCO1)C1CCC(Cn2c(SCC(=O)N3CCN(c4ccccc4)CC3)nc3ccccc3c2=O)CC1 (stereo not given),8.2,0.3,0.4,1.2
COc1cc(C2C(C#N)=C(N)Oc3c2ccc2ccccc32)cc(Br)c1O (stereo not given),63.8*,-1.3,0.0,10.2
CCc1cccc(C)c1NC(=O)CCc1c(C)[nH]c(=O)n(C)c1=O,-2.9,-0.4,-0.1,9.2
COc1cc(Cl)cc(/C=N/NC(=O)c2cccc(F)c2)c1O,69.7*,1.2,-0.6,49.2
CCOc1ccccc1C1CC(=O)NC2=C1C(=O)CCC2 (stereo not given),40.5*,0.2,0.0,21.3
CNc1nc(N/N=C/c2ccc(OC)c(OC)c2)nc(Nc2cccc(C(F)(F)F)c2)n1,52.9*,2.4,0.1,-0.5
CN(C)CCNc1ccnc2c(-c3cccc(C(N)=O)c3)cnn12,57.2*,-0.5,0.1,3.2
COc1ccc(C2CC(=O)n3c(nc4ccccc43)S2)cc1 (stereo not given),79.8*,2.4,0.0,-11.0
O=C(c1ccccc1)c1ccc2nc(-c3ccc(NC(=O)c4ccccc4Cl)cc3)[nH]c2c1,-28.6,-0.7,0.1,-0.7
Cc1ccn2cc(-c3ccc(S(=O)(=O)N(C)C)cc3)nc2c1,48.1*,-2.0,0.1,-4.3
CC(=O)Nc1ccc(-n2c(C)ccc2C)c(C(=O)O)c1,2.3,1.2,-1.3,57.4*
CC(C)(C)c1ccc(OCC(O)CN2C(=O)c3ccccc3C2=O)cc1 (stereo not given),0.5,0.4,-0.1,10.6
CC1CCCN(c2ncnc3sc4c(c23)CCCC4)C1 (stereo not given),-0.9,2.4,-0.2,11.9
COc1ccccc1C1C(C#N)=C(N)Oc2cc3ccccc3cc21 (stereo not given),36.9*,0.3,-0.1,4.1
C(=Nc1ccc2c(c1)OCCO2)c1ccc(OC2CSC2)cc1,44.9*,1.0,1.4,10.7
CCOC(=O)C1(Cc2cccc(OC)c2)CCN(Cc2cn(C)nc2C)CC1,-6.7,-1.4,-0.1,-7.7
COc1cc(C(=O)Nc2ccc(O)cc2C)cc(OC)c1OC,-0.7,-0.6,0.1,12.0
COc1ccc(-c2csc(NC(=O)c3ccc(C)cc3)c2C(=O)O)cc1,47.0*,-0.4,0.0,3.6
N#C/C(=C\c1ccc(-c2cccc(C(=O)O)c2)o1)c1nc2ncc(Br)cc2[nH]1,6.9,-1.4,0.2,5.5
CCNc1nc(NCC)n2c(SCC(=O)Nc3ccc(C)cc3C)nnc2n1,11.7,1.6,0.2,-3.7
CCCCc1ccc(C(=O)Nc2cc3ccccc3oc2=O)cc1,54.7*,0.9,0.0,-1.4
c1ccc(-n2cnc3c(NCCN4CCOCC4)nc(Nc4cccnc4)nc32)cc1,33.7*,0.7,0.0,-0.7
CCOc1cc(C(Nc2ccccn2)c2ccc3cccnc3c2O)ccc1OC (stereo not given),88.6*,0.8,-0.4,31.2
O=C(CSc1nnc(NC2CCCCC2)s1)Nc1cccnc1,-7.9,0.5,-0.1,-1.9
SMILES,TEAD-YAP block,GPR151 activ,FBW7 activator,MITF primary
CS(=O)(=O)c1cc(-c2ccnc(Nc3ccc(-n4cnc(-c5ccccn5)n4)cc3)n2)cc(N2CCOCC2)c1,89.0*,-1.6,0.4,-15.8
O=C(Nc1cccnc1)c1cnn2cc(Br)cnc12,-12.1,3.1,0.3,-10.1
COc1ccc(C(Nc2cccc(C)n2)c2ccc3ccc(C)nc3c2O)cc1C (stereo not given),41.9*,-1.8,0.2,3.6
Cc1cccc(Oc2ccc(NC(=O)c3ccccc3C(=O)O)cc2)c1C,5.5,1.7,-0.4,0.5
CCN1CCN(c2cc(F)cc(-c3ccnc(Nc4ccc(-n5nc(C)nc5C)cc4)n3)c2)CC1,67.5*,1.9,0.6,15.5
OCCC1CCCCN1c1ccnc2c(-c3ccc(O)cc3)cnn12 (stereo not given),92.8*,-1.1,0.2,-4.1
CC(=O)NS(=O)(=O)c1ccc(NC(=O)c2c(-c3ccccc3Cl)noc2C)cc1,-10.3,1.1,1.9*,12.7
